From PubChem BioAssay
RE007 growth inh – qHTS Assay for Inhibitors of the HIV-1 protein Vpr; AID 651644, 2012; Potency, µM (top dose mostly 92.2 µM), for inactives: top-dose activity change, negative = less growth, hits mostly inhibitors; S. pombe RE007 Vpr strain, BacTiter-Glo ATP luminescence, 24 h; actives 0.21% (n = 360,000); active means well fitted falling curve with a large enough effect; inconclusive means small, poorly fitted or top-dose-only effect; inactive means no such curve, though single readings can be large or run the other way; further: on the % scale 0 is the no-effect control and ±100 the full control effect; nearly all actives have a fitted effect of over 50% in size
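Fission yeast strain RE007, carrying one chromosomally integrated HIV-1 vpr copy, was seeded at OD 0.01 in PMG+AL medium with 23 nL pinned compound. After 24 h at 30 °C and 99% humidity, viability was read by BacTiter-Glo luminescence.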
Tb PYK inh – qHTS of Trypanosoma Brucei Inhibitors; actives 0.12% (n = 410,000); pyruvate kinase (Trypanosoma brucei), Q57TT1; AID 624173, 2012; Potency, µM (top dose mostly 76.8 µM), inactives show top-dose activity, negative = inhibition, hits mostly inhibitors; TbPYK enzyme, Kinase-Glo Plus ATP luminescence, 45 min; further: on the % scale 0 is the no-effect control and ±100 the full control effect; nearly all actives have a fitted effect of over 50% in size
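Enzyme and substrate buffer are dispensed first and compound is pin-transferred. ADP at 130 uM final then starts the reaction, which runs 45 min at room temperature. Detection reagent is added for 10 min before luminescence is imaged.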
Sm TGR inh – qHTS Assay for the Inhibitors of Schistosoma Mansoni Peroxiredoxins | Schistosoma mansoni thioredoxin glutathione reductase (TGR), Q962Y6 | purified TGR, DTNB reduction, TNB absorbance 405 nm | Potency, µM (highest dose often 114 µM), for the others: at the top dose activity change, negative = inhibition, actives largely listed as inhibitors | actives 3% (n = 360,000); further: on the % scale 0 is the no-effect control and ±100 the full control effect; nearly all actives have a fitted effect of over 60% in size
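Kinetic colorimetric format: TGR-catalysed, NADPH-driven DTNB reduction monitored via TNB absorbance. Enzyme dispensed at 20 nM; compound exposure 15 min at room temperature before reaction start.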
FBPA Giardia inh – qHTS Assay for Inhibitors of Fructose-1,6-bisphosphate Aldolase from Giardia Lamblia; Potency, µM (highest dose often 59.6 µM), inactives show at the top dose activity, negative = inhibition, most hits filed as inhibitors; A8B2U2; actives 0.71% (n = 290,000); AID 2451, 2010; purified Giardia FBPA; further: on the % scale 0 is the no-effect control and ±100 the full control effect; nearly all actives have a fitted effect of over 55% in size
Target sequence (A8B2U2 whole entry, looked up): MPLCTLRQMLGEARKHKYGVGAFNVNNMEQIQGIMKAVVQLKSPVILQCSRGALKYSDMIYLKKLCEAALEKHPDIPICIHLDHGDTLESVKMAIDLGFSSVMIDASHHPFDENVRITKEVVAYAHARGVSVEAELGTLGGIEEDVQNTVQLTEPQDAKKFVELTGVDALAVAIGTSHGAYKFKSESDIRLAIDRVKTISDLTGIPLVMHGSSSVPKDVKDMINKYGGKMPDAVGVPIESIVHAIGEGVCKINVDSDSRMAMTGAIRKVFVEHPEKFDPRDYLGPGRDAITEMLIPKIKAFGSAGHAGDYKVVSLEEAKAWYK
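40 nM FBPA preincubated 10 min at RT with compound (up to 57.5 uM final), then substrate plus GAPDH/TPI/NAD/arsenate coupling and diaphorase/resazurin added. Fluorescence read after 20 min at RT, 525/598 nm.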
LmPK inhibitor – qHTS Assay for Inhibitors of Leishmania Mexicana Pyruvate Kinase (LmPK); Q27686; purified LmPK, Kinase-Glo ATP luminescence, 1 h; Potency, µM (series often up to 57.5 µM), for the others: at the highest dose activity change, negative = inhibition, usual class: inhibitors; actives 0.37% (n = 290,000); AID 1721, 2009; further: on the % scale 0 is the no-effect control and ±100 the full control effect
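Screened at intermediate enzyme activity to detect both inhibitors and activators: LmPK at 0.1 nM, with a 0.5 nM enzyme column as activation reference. PEP 0.5 mM, ADP 0.1 mM; ATP detected by luminescence after 1 h.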
NS1 function inh – qHTS Assay for Inhibitors of Influenza NS1 Protein Function; AID 2326, 2010; actives 0.4% (n = 270,000); Potency, µM (series often up to 46.1 µM), inactives show at the highest dose activity, positive = more growth; calls by dose curve; further: actives are rising curves; nearly all actives have a fitted effect of over 50% in size
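Recovery from NS1-induced slow growth read by OD600 in budding yeast switched to galactose assay medium (pH 6.0, -URA) at 1:100 dilution. Compound 23 nl per well; the matching strain lacking NS1 serves as control.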
* hit, by the source's call; ? = inconclusive; · = no result given; [ ] = remark or other dose. An excerpt weighted towards active compounds, which were near 3.5% of everything screened. Unless noted, the call rests on the fitted dose curve; in most records, active means well fitted curve in the direction sought with a large enough effect; inconclusive means small, poorly fitted or top-dose-only effect, or another doubt; inactive means no such curve, though single readings can be large; an effect the other way counts as inactive or inconclusive. Potency means the concentration at half of the fitted maximal effect.

SMILES	RE007 growth inh	Tb PYK inh	Sm TGR inh	FBPA Giardia inh	LmPK inhibitor	NS1 function inh
CCOc1ccccc1NC(=O)CN1C(=O)CC(c2ccc(OC)c(OC)c2)Sc2ccccc21 (stereo not drawn)	·	1.0%	-1.6%	·	·	·
COc1ccc(CC(=O)N2CCN(c3ccccc3F)CC2)cc1OC	-0.9%	0.7%	0.9%	7.6%	-4.3%	8.1%
O=C(NCc1ccc(F)cc1)C1CC(=O)N(Cc2ccco2)C1 (stereo not drawn)	0.9%	-8.7%	39.8µM*	·	3.4%	7.0%
COC(=O)c1ccc(C2C(C(=O)c3cc4ccccc4o3)=C(O)C(=O)N2CCCN(C)C)cc1 (stereo not drawn)	3.6%	-7.1%	11.2µM*	17.6%	5.6%	0.6%
COc1ccc(-c2noc(CSCC(=O)Nc3ccc(C)cc3Br)n2)cc1OC	·	-4.4%	5.0%	·	·	·
Cc1cc(-c2nn(-c3ccccc3F)cc2CN2CCC(C(N)=O)CC2)c(C)s1	-1.1%	0.3%	44.7µM*	1.2%	3.2%	-0.8%
COc1cccc(NC(=O)Cn2nc3c4ccccc4n(Cc4cccc(F)c4)cc-3c2=O)c1	·	-4.9%	1.2%	·	·	·
NS(=O)(=O)c1cccc(NS(=O)(=O)c2ccc(/C=C/C(=O)O)cc2)c1	17.9%	4.8%	25.1µM*	12.4%	5.1%	5.3%
COc1ccccc1NC(=O)Cn1c(=O)n(CCc2ccccc2)c(=O)c2c3c(sc21)CN(C(C)=O)CC3	·	-3.9%	2.0%	·	·	·
COc1ccccc1C(=O)Nc1ccccc1C(=O)OCc1cc(=O)n2ccsc2n1	·	1.5%	0.8%	·	·	·
O=C(NCc1ccc(Cl)cc1)c1ccc(CSCc2cccc(Cl)c2)o1	·	0.4%	5.0%	·	·	·
O=C(O)CC(C(=O)O)N1C(=O)/C(=C/C=C/c2ccco2)SC1=S (stereo not drawn)	10.5%	?	5.01µM*	?	-8.3%	11.3%
CC1(C)CC(=O)C(=CN2CCN(C(=O)c3ccco3)CC2)C(=O)C1	-4.1%	-19.0%	?	-8.4%	1.7%	5.7%
CCOC(=O)c1ccc(CN(Cc2ccc(F)cc2)S(=O)(=O)c2ccc(F)cc2)cc1	·	-4.9%	9.7%	·	·	·
Cn1c(=O)c2c(nc(SCC(=O)O)n2Cc2cc3c(cc2Cl)OCO3)n(C)c1=O	2.4%	25.1µM*	-10.9%	-16.0%	-7.9%	3.5%
CC(=O)N1CCN(C2=Nc3cccc4cccc2c34)CC1	-4.8%	13.0%	11.3%[11.4 µM]	3.97µM*	4.0%	-3.1%
C/C=C1\COC(C(=O)NCc2ccccn2)(C(F)(F)F)C=C1C=C(C)C (stereo not drawn)	·	·	·	-9.0%	·	·
O=C(CC1OC(=O)c2ccccc21)Nc1ccc(Cl)c(S(=O)(=O)N2CCCCC2)c1 (stereo not drawn)	7.9%	3.7%	-24.0%	·	·	·
Nc1cc[n+](CC(=O)c2ccccc2)cc1	-13.8%	-8.0%	-8.9%	1.9%	-1.6%	9.8%
CC(CC(c1ccccc1)c1ccccc1)NC(C)(C)C (stereo not drawn)	·	0.0%	·	·	·	·
Fc1ccc(NC(=S)Nc2ccccc2OC(F)F)cc1Cl	-3.0%	-0.4%	-32.3%	-14.4%	0.4%	-38.2%
Cc1ccc(NC2=C(c3ccc(C(F)(F)F)cc3)C(=O)c3ccccc32)cc1C	·	-3.9%	-33.4%	·	·	·
Cc1ccc(C(=O)NCCc2ccc(Cl)cc2)cc1-n1c(C)nc2cccnc21	·	3.3%[15.4 µM]	-2.7%	·	·	·
CCSc1ncc(Cl)c(C(=O)Nc2c(C(=O)c3ccc(C)c(F)c3)oc3ccccc23)n1	·	4.1%	2.1%	·	·	·
COc1cc(OC)c(C2CC(=O)N3CN(c4ccccc4C)CSC3=C2C#N)cc1OC (stereo not drawn)	·	·	31.6µM*	4.47µM*	5.3%	3.98µM*
SMILES	RE007 growth inh	Tb PYK inh	Sm TGR inh	FBPA Giardia inh	LmPK inhibitor	NS1 function inh
O=C1NC(=O)C(=Cc2cccc(OCCOc3ccccc3)c2)C(=O)N1	-14.2%	?	11.2µM*	-6.1%	0.5%	-7.4%
Cc1ccc(OCC(=O)Nc2ccc(S(=O)(=O)Nc3onc(C)c3C)cc2)cc1	-7.1%	-2.6%	89.1µM*	21.7%	0.9%	-56.0%
CCC(=O)Nc1nc2n(n1)C(c1ccc(OC)cc1)C=C(c1ccccc1)N2 (stereo not drawn)	·	·	4.47µM*	-23.2%	-0.9%	10.5%
Cc1[nH]n(-c2ccccc2)c(=O)c1C(C[N+](=O)[O-])c1ccc(F)cc1 (stereo not drawn)	?	0.5%	-17.9%	?	5.8%	-12.9%
O=C1CC(N2CCN(Cc3ccc4c(c3)OCO4)CC2)C(=O)N1c1cccc(Cl)c1 (stereo not drawn)	-24.9%	4.1%	50.1µM*	6.5%	2.2%	-3.0%
Cc1ccc(C2C(C(=O)c3cc4ccccc4o3)=C(O)C(=O)N2CCN2CCOCC2)o1 (stereo not drawn)	-21.3%	-6.7%	22.4µM*	0.0%	3.4%	5.6%
COc1ccc2c(=O)c3c(=O)n(Cc4ccco4)c(-c4ccco4)nc3oc2c1	8.1%	-13.6%	39.8µM*	-12.6%	2.7%	-6.7%
Cc1onc(-c2c(Cl)cccc2Cl)c1NC(=O)NNc1ccccc1	14.5%	-2.7%	-11.7%	-0.6%	4.4%	-1.3%
O=C(CCl)N1CCN2C(=O)c3ccccc3C12c1ccc(Cl)cc1 (stereo not drawn)	-18.7%	-2.0%	2.51µM*	-4.5%	1.4%	2.9%
O=C(Nc1ccc([N+](=O)[O-])cc1)C(=O)Nc1cccc(C(=O)O)c1	?	?	8.7%	0.3%	25.1µM*	-2.1%
COc1ccccc1Oc1nc2c(c(=O)n(Cc3ccccc3F)c(=O)n2C)n1C	-1.7%	-15.1%	2.82µM*	-20.3%	-4.3%	-35.2%
Cc1oc(-c2ccccc2F)nc1CS(=O)CC(=O)NC1CCCC1 (stereo not drawn)	-9.9%	-10.8%	14.1µM*	1.0%	-1.8%	20.1%
O=C1Nc2ccccc2N=C(c2ccccc2)C1Br (stereo not drawn)	2.5%	-13.5%	39.8µM*	?	0.6%	-0.5%
CCCCCCCCCCCCCCC[C@@H](O)[C@H](CO)NC(C)=O	·	·	·	-1.8%	·	·
COC(=O)CC[C@@H](C)C1CC[C@H]2[C@H]3CC[C@H]4C[C@@H]5CCC4(C)[C@@]3(O5)[C@@H](Br)[C@@H](Br)[C@@]12C (stereo partly drawn)	·	·	·	·	·	2.6%
Nc1nc(Sc2ccc(C(F)(F)F)cc2[N+](=O)[O-])n[nH]1	-4.0%	-3.9%	0.8%	4.0%	-2.0%	11.3%
